This is an account of results in PubChem BioAssay AID1117361 (Southern Research Institute, 2015).

Among all 3,600 compounds or so, about 900 (25%) were called active. No rule for the calls is given here. A selection follows. Measured potencies and affinities stand elsewhere.

The target of this test is Protein Tat (Human immunodeficiency virus type 1 group M subtype B (isolate HXB2)) (UniProt P04608). Put plainly: HIV-1 Tat–TAR interaction blockers – biochemical, fluorescence polarization, FAM-labeled TAR RNA, counter-screen for Vif-APOBEC3G degradation inhibitor project, dose response (AID 1117361). Particulars: Tat-TAR RNA binding; series mostly up to 100 µM. A general note: In fluorescence polarisation assays a small probe gives low polarisation when free and higher when bound to something large.
For `O=C(CN1C(=O)CSC1=O)Nc1ccccc1N1CCOCC1`, the outcome was inactive.

For `Cc1cccc(NC(=O)CC2NC3CCCCC3NC2=O)c1` (stereo not given), the outcome was inactive.

Regarding `O=C(/C=C/c1ccco1)NC(=S)Nc1ccc(C(=O)O)cc1`, the compound was classed as inactive.

As for `O=C(/C=C/c1ccco1)Nc1ccc(Oc2ccccc2)cc1`, the compound was called inactive.

Take `CCC(=O)N1CCN(c2ccccc2NC(=O)c2cccc(C)c2)CC1`: the compound was classed as inactive.

Turning to `Cc1ccc2c(c1)CCCN2C(=O)c1cc(C)c(C)s1`, the outcome was inactive.

As for `Cc1ccc(NC(=O)C(C)Sc2nc3nc(C)cc(C)n3n2)cc1` (stereo not given), the result was inactive.

With `Cc1cc(C)n(-c2ncc(-c3ccccc3)nn2)n1`, the compound was called inactive.

Turning to `C=CCOC(=O)CN1C(=O)c2ccccc2C1=O`, the outcome was inactive.

Regarding `O=C(NC1CCCCC1)c1sc(=S)n2c1[nH]c(=O)c1ccccc12`, the compound was classed as inactive.

Take `Cc1ccc(-n2nnnc2SCn2nnc3ccccc3c2=O)cc1`: the result was inactive.

Consider `Cc1cccc(CCNC(=O)CCc2nc(-c3ccccc3F)no2)c1`, for which the result was inactive.

For `Cc1cc(C)nc(N(C#N)CN2C(=O)c3ccccc3S2(=O)=O)n1`, the compound was classed as inactive.

For `Nc1ccc(S(=O)(=O)c2cc(O)c3ccccc3c2O)cc1`, the compound was classed as inactive.

With `CCOC(=O)CS(=O)(=O)c1ccc2ccccc2c1`, the result was inactive.

For `CCc1cc(C=NC2CCCCC2)c(O)s1`, the outcome was inactive.

Consider `CN(C)NC(=S)NC1CCS(=O)(=O)C1` (stereo not given), for which the compound was called inactive.

`CCCOc1ccc2[nH]cc(C(=O)O)c(=O)c2c1`: the compound was called inactive.

For `Cc1ccc(Oc2ccc(/C=N/O)cn2)cc1`, the outcome was inactive.

`O=S(=O)(Nc1ccc2c(c1)nc1n2CCN(Cc2ccccc2)C1)c1ccc(Cl)cc1`: the call was inactive.

With `COCCCNc1nc2c(c(=O)n(C)c(=O)n2C)n1Cc1cccc(OC)c1`, the compound was classed as inactive.

In the case of `CCCCc1c(C)nc2ccc(Br)cc2c1SCCC#N`, the outcome was inactive.

Consider `COc1ccc(C)cc1Nc1c2c(nc3ccccc13)CCC2`, for which the compound was classed as inactive.

Turning to `COc1cc2ccccc2nn1`, the compound was classed as inactive.

As to `CC(=O)Nc1nonc1NC(=O)CSC1=NCCS1`, the result was inactive.

For the compound `CNC(=O)CN1C(=O)NC2(CCc3ccccc32)C1=O` (stereo not given), the compound was called inactive.

Consider `O=C(CSc1nnc(CN2CCOCC2)n1-c1ccccc1)Nc1ccc(Cl)cc1`, for which the compound was classed as inactive.

As to `CC1(C)CC(=O)C2=C(C1)N(Cc1cccnc1)C(=O)C2(NC(=O)C1CC1)C(F)(F)F` (stereo not given), the compound was classed as inactive.

In the case of `Cc1cc(C)cc(N(CCC#N)C(=O)CSc2nc3nc(C)cc(C)n3n2)c1`, the result was inactive.

In the case of `Cc1c(C(=O)Nc2cccc([N+](=O)[O-])c2)csc1-c1ccccc1`, the result was inactive.

Take `O=C(Nc1ccc(C(=O)N2CCOCC2)cc1)c1ccccc1[N+](=O)[O-]`: the compound was called inactive.

Take `O=C(C1CCN(S(=O)(=O)N2CCOCC2)CC1)N1CCN(Cc2ccc3c(c2)OCO3)CC1`: the compound was classed as inactive.

Turning to `CN(CCO)CC(O)CN(c1ccccc1)c1ccccc1` (stereo not given), the outcome was inactive.

Turning to `COC(=O)c1c[nH]n2c(=O)c(Cc3ccc(F)cc3Cl)c(C)nc12`, the outcome was inactive.

With `CCOC(=O)c1c(Nc2ccccc2N)cc(C)nc1C`, the compound was classed as inactive.

As for `O=C(CCc1nc(-c2ccccc2F)no1)NC1CCCCCC1`, the result was inactive.

Regarding `CCOc1ccc(N(CC(=O)Nc2ccccc2C(=O)NCc2ccco2)S(C)(=O)=O)cc1`, the compound was classed as inactive.

`CC1CN(Cc2cc(=O)[nH]c(C3CC3)n2)CC(C)O1` (stereo not given): the call was inactive.

As for `Cn1c(Cn2c(=O)sc3ccccc32)nnc1SCC(=O)NCc1ccc(F)cc1`, the outcome was inactive.

Take `Cc1cc(=O)oc2cc(OCC(=O)NCc3cccnc3)ccc12`: the result was inactive.

For the compound `Fc1cc(F)cc(NC(=S)NCCCN2CCOCC2)c1`, the result was inactive.

For `COC(=O)c1ccccc1NC(=O)c1noc2c1CCC2`, the compound was called inactive.

For `COc1ccccc1NC(=O)CSc1nnc(C)n1CCc1ccccc1`, the compound was called inactive.

On to `Cc1ccc(C2CC(c3cccc(Cl)c3)n3nc(N)nc3N2)cc1` (stereo not given), for which the compound was classed as inactive.

For `COc1ccc(C2CC(c3cccs3)n3nc(N)nc3N2)cc1` (stereo not given), the compound was called inactive.

Regarding `CCOc1cc(C)nc(NCCc2ccc(OC)c(OC)c2)n1`, the result was inactive.

As to `COc1cc(CNCCc2ccccc2F)ccc1OCc1ccc(Cl)nc1`, the result was inactive.

Consider `Cc1ccc(NC(=O)C(C)NC(=O)OCc2ccccc2)cc1C` (stereo not given), for which the call was inactive.

For the compound `Cc1cc(=O)[nH]c2c1c(C)nn2C1CCCCC1`, the call was inactive.

With `O=C(CC1SCCNC1=O)Nc1ccc(Cl)cc1` (stereo not given), the compound was called inactive.

For `CSc1nc(NCCCO)c2c3c(sc2n1)CN(C)CC3`, the outcome was inactive.

As to `Fc1cccc(-c2cc3nc4c(c(NCc5ccco5)n3n2)CCCC4)c1`, the compound was called inactive.

`CCC1=NN2C(=N)/C(=C\c3cccn3-c3cccc(Cl)c3)C(=O)N=C2S1`: the outcome was inactive.

Consider `COc1ccc(NC2CS(=O)(=O)CC2NCc2ccco2)cc1` (stereo not given), for which the compound was called inactive.

In the case of `COc1cccc(S(=O)(=O)N2CCN(c3ccccc3F)CC2)c1`, the call was inactive.

`COc1ccccc1CNC(=O)COC(=O)c1ccc(NC(N)=O)cc1`: the result was inactive.

As for `O=S(=O)(NCc1ccc2c(c1)OCO2)c1cccc(S(=O)(=O)N2CCOCC2)c1`, the compound was classed as inactive.

On to `COCCN1Cc2cccc(C(=O)NCc3ccccn3)c2C1=O`, for which the compound was called inactive.

Consider `Cc1cccc(N2CCN(CC(O)COc3ccc(Cl)cc3)CC2)c1` (stereo not given), for which the result was inactive.

With `COCC(=O)NC1CCN(CC(=O)Nc2ccc(OC)cc2[N+](=O)[O-])CC1`, the outcome was inactive.

Turning to `CC(=O)NS(=O)(=O)c1cccnc1Nc1cccc(Cl)c1`, the outcome was inactive.

On to `CCc1nnc(NC(=O)c2ccc3c(c2)C(=O)N(C(C)(C)C)C3=O)s1`, for which the result was inactive.

`N#Cc1cccc(Oc2ccc(S(=O)(=O)N3CCCC3)cn2)c1`: the result was inactive.

In the case of `NC(=O)C1CCCN(CC(=O)Nc2ccccc2C(=O)NC2CC2)C1` (stereo not given), the call was inactive.

On to `COC(=O)Cc1cc(=O)n(-c2nc3ccccc3[nH]2)[nH]1`, for which the call was inactive.

Consider `Cc1cccc(N(CC(=O)N/N=C/c2ccc(OCC(=O)NCc3ccco3)cc2)S(C)(=O)=O)c1C`, for which the result was inactive.

As for `CCn1c(CNc2ccc(C)cc2)nnc1SCC(=O)NCc1ccccc1`, the call was inactive.

Take `CCc1ccc(CNCc2cccnc2)cc1`: the compound was called inactive.

With `Cc1ccc(CNC(=O)COc2ccc3c(c2)CCC3)cc1`, the call was inactive.

As to `COc1ccc(OC)c(-c2cc(C(=O)NCc3cccs3)no2)c1`, the compound was called inactive.

Take `CC1(C)Oc2ccc(C(=O)NC3CCCC3)cc2N(CC(=O)N2CCOCC2)C1=O`: the compound was called inactive.

In the case of `COc1cc(SC)ccc1C(=O)Nc1c(C)cccc1C`, the outcome was inactive.

For `CC(Oc1ccc(Cl)cc1)C(=O)Nc1ncccn1` (stereo not given), the outcome was inactive.

As for `N[C@@H](Cc1c[nH]c2ccccc12)C(=O)O`, the compound was classed as inactive.

For the compound `O=C(CCc1c[nH]c2ccccc12)NC1CC1`, the call was inactive.
